# Laboratory results: PubChem BioAssay (NCATS)
# Results filed as inconclusive are left out. Values without a mark were called inactive. Activity calls are given as the source filed them. Calls come from the whole dose curve; as a rule, active = well fitted cell-killing curve with a large enough effect; inconclusive = small, poorly fitted or top-dose-only effect, or effect the other way; inactive = no such curve, though single readings can be large or run the other way.
# Key:
# [1] = Quantitative High-Throughput drug screen in 47 multiple myeloma cell lines against the NCATS MIPE library collection: OCIMY7_PLB cell viability assay (AID 1918987); settings: OCI-MY7 myeloma viability, CellTiter-Glo ATP, 48 h; viability (% of DMSO): at 45.8 µM (top of the series); note: nearly all actives have a fitted effect of over 65% in size
# How it was run: (§1)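 Myeloma cells (500/well) treated with MIPE 4.0 compounds for 48 h at 37 °C, 5% CO2. Viability read as ATP via CellTiter-Glo luminescence after 5 min at RT; DMSO-only wells = 100%, media-only = 0% viability.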
# [2] = Quantitative High-Throughput drug screen in 47 multiple myeloma cell lines against the NCATS MIPE library collection: OPM1_PLB cell viability assay (AID 1918989); note: nearly all actives have a fitted effect of over 40% in size
# How it was run: as §1
# [3] = Quantitative High-Throughput drug screen in 47 multiple myeloma cell lines against the NCATS MIPE library collection: U266_ATCC cell viability assay (AID 1919864); note: nearly all actives have a fitted effect of over 35% in size
# How it was run: as §1
# [4] = Quantitative High-Throughput drug screen in 47 multiple myeloma cell lines against the NCATS MIPE library collection: XG6_PLB cell viability assay (AID 1919865); note: nearly all actives have a fitted effect of over 40% in size
# How it was run: as §1
# [5] = Quantitative High-Throughput drug screen in 47 multiple myeloma cell lines against the NCATS MIPE library collection: XG1_PLB cell viability assay (AID 1919866); note: nearly all actives have a fitted effect of over 35% in size
# How it was run: as §1
# [6] = Quantitative High-Throughput drug screen in 47 multiple myeloma cell lines against the NCATS MIPE library collection: VP6_DJ cell viability assay (AID 1919867); note: nearly all actives have a fitted effect of over 40% in size
# How it was run: as §1
# [7] = Quantitative High-Throughput drug screen in 47 multiple myeloma cell lines against the NCATS MIPE library collection: UTMC2_PLB cell viability assay (AID 1919868); settings: CellTiter-Glo ATP luminescence, 48 h; viability (% of DMSO control): at 45.8 µM (top of the series); note: nearly all actives have a fitted effect of over 55% in size
# How it was run: as §1
# [8] = Quantitative High-Throughput drug screen in 47 multiple myeloma cell lines against the NCATS MIPE library collection: PE2_PLB cell viability assay (AID 1919869); note: nearly all actives have a fitted effect of over 35% in size
# How it was run: as §1
# [9] = Quantitative High-Throughput drug screen in 47 multiple myeloma cell lines against the NCATS MIPE library collection: SKMM1_PLB cell viability assay (AID 1919863); settings: SKMM1 myeloma viability, CellTiter-Glo ATP, 48 h; viability: active compounds read low; note: nearly all actives have a fitted effect of over 35% in size
# How it was run: as §1
# [10] = Quantitative High-Throughput drug screen in 47 multiple myeloma cell lines against the NCATS MIPE library collection: OCIMY5_PLB cell viability assay (AID 1918988); note: nearly all actives have a fitted effect of over 65% in size
# How it was run: as §1
# Potency is the fitted concentration of half-maximal effect.
SMILES,Potency [1],Potency [2],Potency [3],Potency [4],Potency [5],Potency [6],Potency [7],Potency [8],viability [9] [%],Potency [10],Potency [9]
CCNC(=O)c1noc(-c2cc(C(C)C)c(O)cc2O)c1-c1ccc(CN2CCOCC2)cc1,0.0469 µM (active),0.0833 µM (active),0.0332 µM (active),0.132 µM (active),0.0743 µM (active),0.0372 µM (active),0.0833 µM (active),0.105 µM (active),,,
O=C(c1ccc(C=Cc2n[nH]c3ccccc23)cc1)N1CCNCC1,0.662 µM (active),2.64 µM (active),18.7 µM (active),14.8 µM (active),0.833 µM (active),3.72 µM (active),0.332 µM (active),5.9 µM (active),,,
Nc1[nH]nc2nnc(-c3c(-c4ccccc4)nn4ccccc34)cc12,0.209 µM (active),5.26 µM (active),5.26 µM (active),3.72 µM (active),,1.66 µM (active),4.18 µM (active),9.35 µM (active),,,
O=C(O)C1=CO[C@@H](O[C@@H]2O[C@H](CO)[C@H](O)[C@H](O)[C@H]2O)[C@@H]2C(CO)=CC[C@H]12,inactive,inactive,,inactive,inactive,inactive,,inactive,,,
CCOC(=O)[C@H](CCc1ccccc1)N[C@@H](C)C(=O)N1CCCC1C(=O)O (some centres not stated),inactive,inactive,20.9 µM (active),23.5 µM (active),23.5 µM (active),20.9 µM (active),,inactive,,,
c1ccc(CNc2nc(N3CCOc4ccccc43)nc3c2CCCC3)cc1,inactive,inactive,inactive,inactive,inactive,,,,,,
Cc1cc(C(C)Nc2ccccc2)c2nc(N3CCOCC3)cc(=O)n2c1 (configuration not stated),2.09 µM (active),20.9 µM (active),inactive,1.05 µM (active),,3.32 µM (active),,,,,
CN(C)CC[C@H](CSc1ccccc1)Nc1ccc(S(=O)(=O)NC(=O)c2ccc(N3CCN(Cc4ccccc4-c4ccc(Cl)cc4)CC3)cc2)cc1[N+](=O)[O-],0.209 µM (active),10.5 µM (active),14.8 µM (active),3.72 µM (active),,2.64 µM (active),1.18 µM (active),1.48 µM (active),,,
C[C@H](CCC(=O)O)[C@H]1CC[C@H]2[C@H]3[C@@H](CC[C@]12C)[C@@]1(C)CC[C@@H](O)C[C@H]1C[C@@H]3O,inactive,inactive,,,,20.9 µM (active),,inactive,120,,
C=C1[C@H](n2cnc3c(=O)[nH]c(N)nc32)C[C@H](O)[C@H]1CO,1.18 µM (active),2.35 µM (active),14.8 µM (active),inactive,1.18 µM (active),4.69 µM (active),,inactive,,,
Fc1ccc(CNc2ncnc3ccc(F)cc23)cc1,,16.6 µM (active),13.2 µM (active),14.8 µM (active),4.69 µM (active),5.9 µM (active),,,104,16.6 µM (active),
N#CC(c1ccc(Cl)cc1)c1c(Cl)cc(-n2ncc(=O)[nH]c2=O)cc1Cl (configuration not stated),4.69 µM (active),5.9 µM (active),,14.8 µM (active),18.7 µM (active),20.9 µM (active),,18.7 µM (active),,,
C[C@H]1[C@H](O)O[C@@H]2O[C@@]3(C)CC[C@@H]4[C@H](C)CC[C@@H]1[C@@]24OO3,1.18 µM (active),11.8 µM (active),,3.72 µM (active),3.72 µM (active),1.48 µM (active),,2.35 µM (active),,,
COc1ccc2nc3cc(Cl)ccc3c(Nc3cc(CN4CCCC4)c(O)c(CN4CCCC4)c3)c2n1,,23.5 µM (active),23.5 µM (active),14.8 µM (active),18.7 µM (active),9.35 µM (active),,18.7 µM (active),,18.7 µM (active),14.8 µM (active)
CN(C)N=Nc1nc[nH]c1C(N)=O,,4.18 µM (active),inactive,5.26 µM (active),2.64 µM (active),,,,140,20.9 µM (active),
CC1=C(CC(=O)O)c2cc(F)ccc2C1=Cc1ccc(S(C)=O)cc1 (configuration not stated),,26.4 µM (active),1.18 µM (active),1.05 µM (active),0.935 µM (active),7.43 µM (active),18.7 µM (active),20.9 µM (active),92.7,0.935 µM (active),
